# Results from PubChem BioAssay (NCI).
# The panel holds about 83,000 compounds, 20% with a hit somewhere; the sample as a whole holds those more often.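 A percent growth of 40 corresponds to 60% growth inhibition; 0 means no net growth; -100 means all cells died. Active threshold: below 10.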 Active and inactive are the calls of the source.
# Test system: HOP-62 NSCLC
# Assay: NCI-60 one-dose screen, 48 h (100 = growth as untreated, 0 = no growth, -100 = all killed)
# Conditions: 10 µM unless noted
# Method: Growth inhibition of the HOP-62 human Non-Small Cell Lung tumor cell line is measured as a screen for anti-cancer activity. Cells are grown in 96 well plates and exposed to the test compound for 48 hours. Compounds are tested at a single concentration, which is 10^-5 M for most compounds. The reported endpoint is percent growth (GI% or GIPRCNT), where numbers from 0 - 100% represent growth inhibition, and numbers from -100% - 0 represent cell death. For example, a value of 40 represents 60% growth inhibition. A value of 0 means no net growth occurred over the course of the experiment. A value of -40 indicates 40% of cells at the beginning of the experiment died by the end of the experiment. A value of -100 means all cells are dead at the end of the experiment.
# NCI-60 Human Tumor Cell Lines Screen was performed using the standard one-dose NCI protocol, which is described in more detail at https://dtp.cancer.gov/discovery_development/nci-60/default.htm.
# Compounds with GIPRCNT values below 10 were considered active. Activity score was based on GIPRCNT using the following formula: […]
# Score is 0 for GIPRCNT values of 100 or above, 50 for GIPRCNT values of 0, and 100 for GIPRCNT values of -100.
row,SMILES,growth
1,Cc1ccc(NC(=O)c2cc(-c3nc4ccccc4s3)c(=O)n(NS(=O)(=O)c3ccc(Cl)cc3)c2N)cc1,106% (inactive)
2,O=C1Nc2cc(-c3cccc(O)c3)ccc2/C1=C/c1ccc[nH]1,14% (inactive)
3,O=C1Nc2cc(-c3cccc([N+](=O)[O-])c3)ccc2/C1=C/c1ccc[nH]1,76.4% (inactive)
4,Oc1cccc(CCc2ccc(Oc3cc(CCc4cccc(O)c4)cc(O)c3O)cc2)c1,92.5% (inactive)
5,COc1ccc(C(=O)c2cc(C)c(OC)c(C)c2)c(OC)c1N(C(=O)CCl)C(=O)CCl,9.36% (active)
6,CCN1Cc2nc3sc(C)c(C)c3c(=O)n2C=C1C,32.6% (inactive)
7,CCC(=O)Oc1ccc(/C(=C(\C)c2ccccc2)c2ccc(OCCN3CCCCC3)cc2)cc1,76% (inactive)
8,N#CC1=C(N)Oc2c(cnn2-c2ccc([N+](=O)[O-])cc2[N+](=O)[O-])C1c1ccccc1 (stereo not given),98.3% (inactive)
9,COc1cc(CC(=O)c2ccc(O)c(OC)c2)ccc1O,91.4% (inactive)
10,O=C1Nc2ccc(F)cc2/C1=C\c1c(-c2ccccc2)nc2ccccn12,72.5% (inactive)
11,CN(C)c1ccc(C2C(C#N)=C(/N=C/c3ccccc3)Oc3c2ccc2ccccc32)cc1 (stereo not given),51.2% (inactive)
12,O=S(=O)(NCCNc1nccc(-c2c(-c3cccc(F)c3)nc3sccn23)n1)c1ccccc1,60.2% (inactive)
13,Cc1nn(-c2ccccc2)c(Cl)c1/C=C/C(=O)c1ccc(F)cc1,89.5% (inactive)
14,O=S(=O)(NCCNc1nccc(-c2c(-c3cccc(O)c3)nc3occn23)n1)c1ccccc1,119% (inactive)
15,Cc1ccc(NS(=O)(=O)c2ccc(-c3cnc(C4CC4)o3)cc2)cc1C(F)(F)F,60.7% (inactive)
16,C=C(C)[C@@H]1CC[C@]2(C(=O)N3CCN(C)CC3)CC[C@]3(C)[C@H](CC[C@@H]4[C@@]5(C)C/C(=C/c6cccnc6)C(=O)C(C)(C)[C@@H]5CC[C@]43C)[C@@H]12,88.4% (inactive)
17,C=C1C(=O)O[C@H]2[C@H]1CC/C(CNC(=O)C(C)c1ccc(CC(C)C)cc1)=C\CC[C@@]1(C)O[C@@H]21 (stereo not given in full),60% (inactive)
18,COc1cc2nc(-c3ccc(Cl)cc3)cc(OCCCN3CCC(O)CC3)c2cc1OC,63.2% (inactive)
19,S=c1cc(S)c2cc(Br)ccc2[nH]1,85.9% (inactive)
20,COc1ccc(/C=C/c2nc(Nc3ccc(S(=O)(=O)NC(C)=O)cc3)c3ccccc3n2)cc1,81.2% (inactive)

row,SMILES,growth
1,O=C1Nc2ccccc2/C1=C\c1c(-c2ccc(F)cc2)nc2ccccn12,72.4% (inactive)
2,Cc1cc(C)c(S(=O)(=O)Oc2ccccc2[N+](=O)[O-])c(C)c1,39.8% (inactive)
3,NC(=NCCCOc1ccc(F)cc1)Nc1ccc(Cl)cc1,46.6% (inactive)
4,CC1=C(C(=O)/C=C/c2c[nH]c3ccccc23)C(c2ccccc2)NC(=S)N1 (stereo not given),97.9% (inactive)
5,COc1ccc(/C=C2\Oc3cc(OCCCN4CCCCC4)ccc3C2=O)cc1OC,85.7% (inactive)
6,CNC(=O)c1cncc(Cn2nc(C)c(NC(=O)c3ccc(COc4ccc(C(F)(F)F)cc4C)cc3)c2C)c1,56.9% (inactive)
7,C#Cc1cccc(NC(=O)c2cccc(NC(=O)CCl)c2)c1,-24.9% [8.25 µM] (active)
8,Nc1ccccc1NC(=O)c1ccc(-n2nc(-c3ccccc3)c3ccccc32)cc1,84.7% (inactive)
9,C[C@H]1[C@H](C)CC[C@]2(C(=O)NCC#CCN3CCN(C)CC3)CC[C@]3(C)C(=CC[C@@H]4[C@@]5(C)Cc6c([nH]c7ccccc67)C(C)(C)[C@@H]5CC[C@]43C)[C@H]12,93.1% (inactive)
10,C#CCNC(=O)c1cccc2c1cc(C)n2-c1nc2c(c(NCc3ccccc3)n1)CCCC2,-6.14% (active)
11,CCCCCN1C=C/C(=C\C(=O)N(C)c2ccc(Oc3ccccc3)cc2)c2ccccc21,87.4% (inactive)
12,Cc1cc2nc3c4cc(C=O)ccc4n(CCN(C)C)c3nc2cc1C,7.67% (active)
13,O=C(NO)c1ccc(-n2nc(-c3ccccc3)c3ccccc32)cc1,29.7% (inactive)
14,COc1cc2oc(-c3cccc(C(=O)Nc4ccc(Br)cc4)c3)cc(=O)c2c(OC)c1OC,58% (inactive)
15,CCCCCCCC(=O)OCC/C=C/C1OC1C1OC(=O)/C=C\C=C\C(=O)N(C(C)=O)C(=O)/C=C(/C)CCC2OC2C1OC(=O)NC(C)=O (stereo not given),79.8% (inactive)
16,NC(=S)N1N=C(c2ccccc2)CC1c1cn(-c2ccccc2)nc1-c1ccc(OCc2ccccc2)cc1 (stereo not given),101% (inactive)
17,O=C(NCCc1ccccc1)Nc1ccc2cc3ccc(NC(=O)NCCc4ccccc4)cc3nc2c1,39.4% (inactive)
18,O=C(/C(=C\c1ccc([N+](=O)[O-])cc1)S(=O)Cc1ccc(Cl)cc1)c1ccc(Cl)cc1 (stereo not given),96.1% (inactive)
19,COc1cc(/C=C/c2cc(O)c(C(C)=O)c(O)c2)cc2c1O[C@]1(C)CC[C@@H](O)C(C)(C)[C@H]1C2,52.7% (inactive)
20,Cn1cc(-c2nc(-c3c[nH]c4c(Cl)nccc34)cs2)c2cc(Br)ccc21,82% (inactive)
